Drawing on paper PMC7862700, “An all-to-all approach to the identification of sequence-specific readers for epigenetic DNA modifications on cytosine”, this text covers binding signal for seven sequences.

Test in all cases: DAPPL (digital affinity profiling via proximity ligation, sequencing); 10 mM Tris-HCl pH 7.5, 50 mM NaCl, 1 mM DTT, 4% glycerol, room temperature, 30 min; GST-TFs on glutathione beads, 16-mer random dsDNA library, 0.1% formaldehyde crosslink after washing; high values mean tight binding
What all share (details): protein: recombinant; tags: N-terminal GST; dsDNA, one strand shown

Assay [1] addresses T1, ERF (Homo sapiens, UniProt P50548 1-548).
T1 sequence: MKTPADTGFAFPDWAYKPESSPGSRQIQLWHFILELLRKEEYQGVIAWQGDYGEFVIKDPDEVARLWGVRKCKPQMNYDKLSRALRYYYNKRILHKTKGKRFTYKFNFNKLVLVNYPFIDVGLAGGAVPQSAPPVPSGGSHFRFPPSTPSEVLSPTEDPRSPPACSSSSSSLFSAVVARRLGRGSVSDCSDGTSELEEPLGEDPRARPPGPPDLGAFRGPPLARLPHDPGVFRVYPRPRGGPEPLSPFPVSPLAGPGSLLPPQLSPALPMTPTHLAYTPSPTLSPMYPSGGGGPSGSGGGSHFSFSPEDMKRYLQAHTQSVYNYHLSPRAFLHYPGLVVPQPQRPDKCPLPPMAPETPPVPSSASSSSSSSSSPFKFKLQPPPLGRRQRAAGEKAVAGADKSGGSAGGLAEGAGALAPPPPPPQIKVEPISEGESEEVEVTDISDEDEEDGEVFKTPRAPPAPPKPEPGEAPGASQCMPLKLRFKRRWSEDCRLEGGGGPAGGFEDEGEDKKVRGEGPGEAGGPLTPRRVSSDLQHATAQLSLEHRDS
In a few lines:
(§1)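 Sequencing on an Illumina NextSeq500 followed washing, crosslinking with 0.1% formaldehyde, proximity ligation (BsaI/T4 ligase, 1 h, 37 °C) and PCR amplification of pools that had been incubated for 30 min at room temperature with 200 nmole of a random double-stranded 16-mer DNA library in Tris/NaCl/DTT/glycerol buffer. Each pool held DNA-barcoded human transcription factors, expressed in yeast as GST fusions and captured on glutathione beads, plus a tag-only sample. Binding signal is a hexamer's read frequency for a factor divided by its frequency in the tag-only sample.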

Assay [2] concerns the target T2, ETV3L (Homo sapiens, UniProt Q6ZN32 1-361).
T2 sequence: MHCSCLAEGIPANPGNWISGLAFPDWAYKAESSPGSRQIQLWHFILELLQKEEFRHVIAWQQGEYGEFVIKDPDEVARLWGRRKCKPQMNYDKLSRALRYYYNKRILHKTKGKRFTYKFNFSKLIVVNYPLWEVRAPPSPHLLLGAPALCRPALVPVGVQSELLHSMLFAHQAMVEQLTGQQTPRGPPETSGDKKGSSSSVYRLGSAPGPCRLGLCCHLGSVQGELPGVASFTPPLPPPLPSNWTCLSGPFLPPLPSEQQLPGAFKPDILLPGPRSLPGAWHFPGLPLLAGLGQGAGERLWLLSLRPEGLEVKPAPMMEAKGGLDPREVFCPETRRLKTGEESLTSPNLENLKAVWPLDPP
In a few lines: as §1

Assay [3] deals with T3, ETS2 (Homo sapiens, UniProt P15036 1-469).
T3 sequence: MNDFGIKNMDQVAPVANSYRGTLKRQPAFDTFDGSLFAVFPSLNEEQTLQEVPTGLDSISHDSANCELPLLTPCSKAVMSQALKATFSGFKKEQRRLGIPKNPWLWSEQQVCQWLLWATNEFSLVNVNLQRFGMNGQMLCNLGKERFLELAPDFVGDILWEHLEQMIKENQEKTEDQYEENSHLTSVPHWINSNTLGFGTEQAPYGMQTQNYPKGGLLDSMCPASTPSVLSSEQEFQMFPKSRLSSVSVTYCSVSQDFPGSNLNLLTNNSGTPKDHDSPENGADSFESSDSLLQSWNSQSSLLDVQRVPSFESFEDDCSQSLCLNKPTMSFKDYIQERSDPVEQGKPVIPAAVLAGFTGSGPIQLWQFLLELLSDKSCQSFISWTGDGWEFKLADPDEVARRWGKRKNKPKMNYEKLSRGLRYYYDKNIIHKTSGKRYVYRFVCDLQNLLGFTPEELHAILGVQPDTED
In a few lines:
as §1

The target in assay [4] is T4, SPDEF (Homo sapiens, UniProt O95238 1-335).
T4 sequence: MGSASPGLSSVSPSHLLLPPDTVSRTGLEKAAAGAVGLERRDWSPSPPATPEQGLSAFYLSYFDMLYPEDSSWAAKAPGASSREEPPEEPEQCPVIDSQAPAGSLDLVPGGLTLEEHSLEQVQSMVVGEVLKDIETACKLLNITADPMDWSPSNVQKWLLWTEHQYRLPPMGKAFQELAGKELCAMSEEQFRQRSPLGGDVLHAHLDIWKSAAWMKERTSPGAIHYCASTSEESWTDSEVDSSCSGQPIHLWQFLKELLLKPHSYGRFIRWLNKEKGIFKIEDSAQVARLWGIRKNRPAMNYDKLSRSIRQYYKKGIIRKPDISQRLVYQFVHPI
The method, boiled down:
as §1

For assay [5], the target named is T5, ETV7 (Homo sapiens, UniProt Q9Y603 1-341).
T5 sequence: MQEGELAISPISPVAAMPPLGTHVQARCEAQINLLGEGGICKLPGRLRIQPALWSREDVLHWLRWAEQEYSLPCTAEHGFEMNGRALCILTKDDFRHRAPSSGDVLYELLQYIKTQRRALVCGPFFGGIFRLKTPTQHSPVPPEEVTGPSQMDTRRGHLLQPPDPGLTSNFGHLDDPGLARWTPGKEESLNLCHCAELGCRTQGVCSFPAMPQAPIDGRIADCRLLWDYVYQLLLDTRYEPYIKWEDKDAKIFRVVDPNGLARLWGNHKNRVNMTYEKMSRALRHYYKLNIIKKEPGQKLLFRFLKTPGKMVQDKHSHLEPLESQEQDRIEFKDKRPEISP
In a few lines:
as §1

Assay [6] concerns the target T6, ELF5 (Homo sapiens, UniProt Q9UKW6-2 1-255).
T6 sequence: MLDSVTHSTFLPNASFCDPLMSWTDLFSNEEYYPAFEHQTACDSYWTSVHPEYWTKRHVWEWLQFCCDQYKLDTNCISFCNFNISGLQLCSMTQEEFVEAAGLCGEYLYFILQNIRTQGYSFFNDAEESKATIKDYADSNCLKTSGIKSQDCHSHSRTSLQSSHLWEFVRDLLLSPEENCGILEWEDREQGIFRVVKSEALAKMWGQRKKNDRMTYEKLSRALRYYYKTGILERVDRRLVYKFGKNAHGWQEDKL
In a few lines: as §1

Assay [7] addresses T7, ETV3 (Homo sapiens, UniProt P41162-2 1-143).
T7 sequence: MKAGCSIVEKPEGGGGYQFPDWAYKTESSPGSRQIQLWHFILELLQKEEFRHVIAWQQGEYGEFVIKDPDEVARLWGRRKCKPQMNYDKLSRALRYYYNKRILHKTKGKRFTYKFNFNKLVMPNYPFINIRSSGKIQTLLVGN
In a few lines: as §1

The target of assay [8] is ETV6 (Homo sapiens, UniProt P41212 1-452). The method, boiled down:
as §1

Sequence of ETV6 (P41212 whole entry): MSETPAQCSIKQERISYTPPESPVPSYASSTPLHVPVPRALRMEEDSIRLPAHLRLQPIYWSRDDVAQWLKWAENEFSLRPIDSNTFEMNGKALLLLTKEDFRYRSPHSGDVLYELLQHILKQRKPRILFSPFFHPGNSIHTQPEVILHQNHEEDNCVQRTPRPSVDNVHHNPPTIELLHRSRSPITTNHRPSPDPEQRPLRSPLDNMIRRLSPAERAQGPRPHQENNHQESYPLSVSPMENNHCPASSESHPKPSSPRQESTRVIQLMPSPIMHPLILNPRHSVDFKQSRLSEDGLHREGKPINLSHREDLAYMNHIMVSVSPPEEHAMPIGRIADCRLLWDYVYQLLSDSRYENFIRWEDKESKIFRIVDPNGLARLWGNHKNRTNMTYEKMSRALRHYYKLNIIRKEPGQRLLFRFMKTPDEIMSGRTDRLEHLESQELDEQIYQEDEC

For the sequence GCTTTC, the binding signal in assay [1] is 1.28 fold enrichment (6-mer frequency, TF over GST control); in assay [2] it was 1.29 fold enrichment (6-mer frequency, TF over GST control); in assay [3] it was 1.24 fold enrichment (6-mer frequency, TF over GST control); in assay [4] it was 1.18 fold enrichment (6-mer frequency, TF over GST control); in assay [5], 1.31 fold enrichment (6-mer frequency, TF over GST control); in assay [6], 1.23 fold enrichment (6-mer frequency, TF over GST control). In addition, the binding signal in assay [7] was 1.25 fold enrichment (6-mer frequency, TF over GST control); in assay [8] it was 1.23 fold enrichment (6-mer frequency, TF over GST control).

Turning to TCTGGC, the binding signal in assay [1] is 1.31 fold enrichment (6-mer frequency, TF over GST control); in assay [2], 1.11 fold enrichment (6-mer frequency, TF over GST control); in assay [3], 1.21 fold enrichment (6-mer frequency, TF over GST control); in assay [4], 1.15 fold enrichment (6-mer frequency, TF over GST control); in assay [5] it was 1.24 fold enrichment (6-mer frequency, TF over GST control); in assay [6], 1.08 fold enrichment (6-mer frequency, TF over GST control). Moreover, the binding signal was 1.06 fold enrichment (6-mer frequency, TF over GST control) in assay [7] and 1.19 fold enrichment (6-mer frequency, TF over GST control) in assay [8].

As to ACAAAT, the binding signal was 1.3 fold enrichment (6-mer frequency, TF over GST control) in assay [1]; 1.15 fold enrichment (6-mer frequency, TF over GST control) in assay [2]; 1.16 fold enrichment (6-mer frequency, TF over GST control) in assay [3]; 1.1 fold enrichment (6-mer frequency, TF over GST control) in assay [4]; 1.14 fold enrichment (6-mer frequency, TF over GST control) in assay [5]; 1.13 fold enrichment (6-mer frequency, TF over GST control) in assay [6]. Also, the binding signal in assay [7] is 1.1 fold enrichment (6-mer frequency, TF over GST control); in assay [8], 1.17 fold enrichment (6-mer frequency, TF over GST control).

CCTGAC: the binding signal in assay [1] is 1.37 fold enrichment (6-mer frequency, TF over GST control); in assay [2] it was 1.59 fold enrichment (6-mer frequency, TF over GST control); in assay [3] it was 1.56 fold enrichment (6-mer frequency, TF over GST control); in assay [4], 1.51 fold enrichment (6-mer frequency, TF over GST control); in assay [5], 1.46 fold enrichment (6-mer frequency, TF over GST control); in assay [6], 1.63 fold enrichment (6-mer frequency, TF over GST control). The binding signal was 1.44 fold enrichment (6-mer frequency, TF over GST control) in assay [7] and 1.6 fold enrichment (6-mer frequency, TF over GST control) in assay [8].

On to TTCATG, for which the binding signal in assay [1] was 1.22 fold enrichment (6-mer frequency, TF over GST control); in assay [2] it was 1.33 fold enrichment (6-mer frequency, TF over GST control); in assay [3] it was 1.33 fold enrichment (6-mer frequency, TF over GST control); in assay [4], 1.27 fold enrichment (6-mer frequency, TF over GST control); in assay [5], 1.35 fold enrichment (6-mer frequency, TF over GST control); in assay [6], 1.28 fold enrichment (6-mer frequency, TF over GST control). In addition, the binding signal in assay [7] was 1.4 fold enrichment (6-mer frequency, TF over GST control); in assay [8], 1.26 fold enrichment (6-mer frequency, TF over GST control).

As for TATACG, the binding signal was 1.39 fold enrichment (6-mer frequency, TF over GST control) in assay [1]; 1.15 fold enrichment (6-mer frequency, TF over GST control) in assay [2]; 1.37 fold enrichment (6-mer frequency, TF over GST control) in assay [3]; 1.39 fold enrichment (6-mer frequency, TF over GST control) in assay [4]; 1.39 fold enrichment (6-mer frequency, TF over GST control) in assay [5]; 1.35 fold enrichment (6-mer frequency, TF over GST control) in assay [6]. The binding signal is 1.3 fold enrichment (6-mer frequency, TF over GST control) in assay [7] and 1.23 fold enrichment (6-mer frequency, TF over GST control) in assay [8].

In the case of CTGCTA, the binding signal in assay [1] is 1.49 fold enrichment (6-mer frequency, TF over GST control); in assay [2], 1.38 fold enrichment (6-mer frequency, TF over GST control); in assay [3], 1.49 fold enrichment (6-mer frequency, TF over GST control); in assay [4] it was 1.4 fold enrichment (6-mer frequency, TF over GST control); in assay [5], 1.5 fold enrichment (6-mer frequency, TF over GST control); in assay [6], 1.43 fold enrichment (6-mer frequency, TF over GST control). The binding signal in assay [7] was 1.39 fold enrichment (6-mer frequency, TF over GST control); in assay [8] it was 1.39 fold enrichment (6-mer frequency, TF over GST control).
